Shown are actives, neighbours in structure and some others; about 3.9% of the full set was active somewhere.
D1 PAM = potentiators of human D1 dopamine receptor; P21728; potentiation, % at 10 µM; HEK293 TREx D1 cells, calcium flux, dopamine EC20 potentiation; actives 0.036% (n = 360,000); in the data active = potentiation above about 30%; note: 0% is about no effect
Eya2 inh = Eya2 (human) phosphatase inhibition. O00167. recombinant Eya2, OMFP fluorescence dephosphorylation (OMFP is methylfluorescein phosphate). Potency, µM (titrated, usually from 76.9 µM), for the others: at the top dose activity, negative = inhibition, actives largely listed as inhibitors. actives 0.006% (n = 330,000); note: potency is the fitted concentration of half-maximal effect; % is set by controls: 0 for no effect and ±100 for the full control effect
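Eya2 (0.2 uM) preincubated 10 min at ambient with compound, then OMFP substrate added at 50 uM; 10 min reaction in 50 mM HEPES pH 7.5, 50 mM NaCl, 5 uM MgCl2, 0.05% BSA, 1 mM DTT. Fluorescence read at Ex 485/Em 525 nm.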
USP2a block = USP2a (human) protease inhibition | actives 0.01% (n = 330,000) | Potency, µM (doses to about 38.3 µM), without a hit: at the highest dose activity change, negative = inhibition, actives largely listed as inhibitors | USP2 core, Ub-CHOP2 coupled fluorogenic reporter, 485/531 | O75604;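 note: potency is the fitted concentration of half-maximal effect; plate controls were DMSO wells for no effect and full inhibition by NEM control for full effect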
Target sequence (O75604 whole entry, looked up): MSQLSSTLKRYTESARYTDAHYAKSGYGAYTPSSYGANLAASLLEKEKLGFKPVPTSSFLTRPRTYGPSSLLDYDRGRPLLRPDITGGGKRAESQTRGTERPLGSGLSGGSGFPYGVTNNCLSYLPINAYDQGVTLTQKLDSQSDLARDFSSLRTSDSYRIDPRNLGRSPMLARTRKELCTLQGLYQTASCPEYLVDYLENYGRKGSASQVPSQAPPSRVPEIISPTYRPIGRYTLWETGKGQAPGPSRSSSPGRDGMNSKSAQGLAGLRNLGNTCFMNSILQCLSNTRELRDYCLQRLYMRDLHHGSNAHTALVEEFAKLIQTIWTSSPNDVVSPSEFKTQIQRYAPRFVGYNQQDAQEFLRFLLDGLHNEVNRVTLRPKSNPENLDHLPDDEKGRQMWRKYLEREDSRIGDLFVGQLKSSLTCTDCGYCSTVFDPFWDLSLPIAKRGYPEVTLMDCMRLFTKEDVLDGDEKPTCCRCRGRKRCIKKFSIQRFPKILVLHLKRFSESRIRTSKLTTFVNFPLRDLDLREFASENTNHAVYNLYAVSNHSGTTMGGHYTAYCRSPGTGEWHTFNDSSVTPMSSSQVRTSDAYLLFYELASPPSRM
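USP2 core (10nM final) preincubated 30min RT with compound in 20mM Tris-HCl pH 8.0, 2mM CaCl2, 2mM beta-mercaptoethanol, 0.05% CHAPS; 25nM Ub-CHOP2 plus 25nM reporter substrate added, fluorescence (Ex485/Em531) read after 60min.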
GALK inh = blocks human galactokinase activity; Potency, µM (series often up to 57.5 µM), inactives show top-dose activity change, negative = inhibition, most hits filed as inhibitors; Purified GALK, Kinase-Glo residual ATP luminescence; AID 1868; actives 0.007% (n = 270,000); note: potency is the fitted concentration of half-maximal effect; % is set by controls: 0 for no effect and ±100 for the full control effect
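Human GALK (5 nM) with 35 uM ATP and 100 uM galactose in 20 mM HEPES pH 8.0, 5 mM MgCl2, 60 mM NaCl, 1 mM DTT, 0.01% BSA. After 1 h at room temperature, leftover ATP was read by Kinase-Glo Plus luminescence.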
D1 antag = antagonists of human D1 dopamine receptor | HEK293 TREx D1 cells, calcium flux, dopamine EC80; stronger effect = lower value | activity change, negative = inhibition, % at 10 µM | actives 3.2% (n = 360,000) | AID 504652; in the data active = activity change below about -30%; note: % is set by controls: 0 for no effect and ±100 for the full control effect
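Cells carrying a force-coupled, tetracycline-inducible human D1 receptor report calcium flux. Each well gets a 10 s baseline, compound with 180 s monitoring, then an EC80 dopamine stimulus with a second 180 s kinetic read.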
D1 agonist = activates the human D1 dopamine receptor. actives 1% (n = 360,000). activation, % at 2 µM. HEK293 T-REx D1 cells, calcium flux, agonist mode; in the data active = activation above about 30%; note: 0% is about no effect
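Tetracycline-induced HEK293 TREx D1 cells, force-coupled to calcium signalling, were dye-loaded with a no-wash calcium kit. Compound was pin-added after a 10 s baseline. Fluorescence was read kinetically at 1 cycle/s for 180 s, with calcium rises flagged as agonism.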
* hit, by the source's call; ? = inconclusive; . = no result shown; ! = a repeat was not active. Unless noted, calls come from the whole dose curve; as a rule, active = well fitted inhibition curve with a large enough effect; inconclusive = small, poorly fitted or top-dose-only effect, or effect the other way; inactive = flat fitted curve, though single readings scatter.

SMILES	D1 PAM	Eya2 inh	USP2a block	GALK inh	D1 antag	D1 agonist
COc1ccc(/C=C2\SC(=O)NC2=S)cc1OC	5.3	32.7%	11.9%	-1.6%	2.1	32.5*
Cc1cc(C)n(CC(O)CN(c2ccccc2)S(=O)(=O)c2ccccc2)n1 (stereo not drawn)	-1.8	-0.5%	-0.1%	-2.6%	2.6	2.2
COc1ccc(-c2nnn(CC(=O)N(c3cccc(O)c3)C(C)C(=O)NC3CCCC3)n2)cc1OC (stereo not drawn)	-7.5	8.1%	8.1%	0.4%	-31.8*	0.9
Cc1cc(NC(=O)CSc2nnnn2-c2ccccc2F)no1	2.8	11.8%	0.8%	-2.4%	5.0	-0.1
O=C(Nc1nc(-c2ccccc2Cl)cs1)c1cccnc1	-4.5	10.3%	-0.2%	-0.8%	-40.8*	4.2
O=S1(=O)CCC(n2nccc2-c2ccccc2)C1 (stereo not drawn)	4.0	5.9%	0.2%	3.8%	13.6	2.0
Cc1cccc(OCCn2cc(/C=N/NC(=O)c3ccncc3)c3ccccc32)c1	0.3	-3.4%	-7.2%	1.0%	-14.7	-0.9
Cc1cc(C)cc(NC(=O)CSc2nnc(CNC(=O)c3c(F)cccc3Cl)o2)c1	4.4	.	.	.	-7.3	8.7
COc1ccc(NC(=O)COCc2cc(-c3ccc4c(c3)OCO4)on2)cc1	-7.0	.	.	.	-15.0	9.6
O=C(C1CCN(S(=O)(=O)c2cccc3nsnc23)CC1)N1CCc2ccccc2C1	-14.4	6.3%	-1.9%	1.0%	-44.0*	2.5
COc1cccc(CN(C)C(=O)c2ccc(C)c(S(=O)(=O)N3CCCCC3)c2)c1	-9.2	-12.4%	2.3%	.	-35.7*	1.8
COC(=O)c1ccc(NC(=O)CCS(=O)(=O)c2ccc(Br)s2)cc1	-0.3	-13.4%	2.7%	-0.4%	-52.0*!	0.8
O=S(=O)(c1cccc(F)c1)N1CCc2sccc2C1c1ccc(OC(F)(F)F)cc1 (stereo not drawn)	-0.8	-28.2%	-5.0%	4.2%	-40.8*	26.7
FC(F)(F)c1ccccc1-n1ccnc1	-0.9	4.8%	2.5%	.	4.3	-2.3
CCCN1CCN(c2ncnc3sc(C(=O)Nc4ccc(C(C)C)cc4)c(C)c23)CC1	-0.4	.	.	.	2.0	-0.4
CCOc1cc(CNCCO)cc(Br)c1OCc1cccs1	-2.3	-1.9%	-0.2%	-2.2%	0.1	33.8*
CCOc1ccc(-n2c(C)nc3cc(C(=O)NCCN4CCOCC4)ccc32)cc1	4.2	-2.9%	2.9%	1.3%	3.0	1.2
Cc1cccc(OCC(=O)NCc2cc(C)nc3ccccc23)c1	-6.2	-8.7%	-7.2%	-1.4%	-33.7*	12.7
COc1ccc(Nc2nc(Nc3ccc(OC)cc3OC)nc(N3CCOCC3)n2)c(OC)c1	-3.6	.	.	.	-1.9	1.4
COC(=O)C1=NN(c2ccc(C)cc2)C2C(=O)N(c3ccccc3OC)C(=O)C12 (stereo not drawn)	-0.9	-7.5%	-0.1%	1.0%	-15.8	1.5
CCOc1ccc2oc(C(=O)NNC(=O)c3csc(N4CCOCC4)n3)c(C)c2c1	-16.8	-4.3%	-0.7%	3.8%	-38.4*	1.7
O=S(=O)(Nc1ccc2c(c1)OCCO2)c1cccc(F)c1	-3.0	-9.7%	-1.2%	-1.7%	2.3	5.5
CCN(CC)CCC(c1ccc(N(C)C)cc1)c1c(OC)cc(OC)c2c(-c3ccccc3)cc(=O)oc12 (stereo not drawn)	-5.2	-2.1%	5.3%	-1.1%	-46.8*	39.2*
COc1ccccc1N1C(=O)c2cccc3c(N(C)CCO)ccc(c23)C1=O	0.6	?	?	-4.5%	5.4	55.8*
Cc1nn(Cc2ccccc2)c2sc(C(=O)NCc3cccnc3)cc12	-9.5	-2.3%	1.5%	3.8%	-47.4*	1.9
SMILES	D1 PAM	Eya2 inh	USP2a block	GALK inh	D1 antag	D1 agonist
CN(C)c1ccc(C(CNC(=O)c2cccc(C(F)(F)F)c2)N2CCCC2)cc1 (stereo not drawn)	0.3	.	.	.	-17.8	3.6
Cc1ccc(OCCCSc2nc(-c3ccc(C(C)(C)C)cc3)nc3cc(=O)[nH]n23)cc1C	0.9	.	.	.	-19.2	-0.3
Cc1ccc(NC(=O)CSC2=NN3CCCC(=O)N=C3S2)cc1Cl	.	6.5%	-1.6%	-0.5%	-38.8*	25.3
CCOc1ccc2cc(-c3nnc(Nc4ccccc4F)s3)c(=O)oc2c1	3.2	.	.	.	6.2	6.1
O=C(/C=C/c1cccs1)Nc1ccncc1	-2.8	-1.9%	0.3%	0.4%	-2.0	-0.2
COc1cc(OC)cc(C(=O)NC2CCN(CCCOc3ccccc3)CC2)c1	-20.0	-9.2%	1.4%	-1.2%	-36.8*	7.1
O=C(c1cccc(F)c1)N1CCCN(C(=O)c2cccc(F)c2)CC1	-4.8	10.2%	-3.9%	1.0%	-80.7*	1.0
COc1ccc(-c2csc(NS(=O)(=O)c3ccc([N+](=O)[O-])cc3)n2)cc1	-11.3	6.6%	-8.7%	-0.1%	-31.2*	-1.2
CCCCCOc1ccc(NC(=O)Cc2csc(C)n2)cc1	-1.2	.	.	.	7.3	-0.5
Cc1ccc2nc(-c3ccc(NC(=O)COC(=O)c4ccc(Br)o4)cc3)sc2c1	45.9*	4.6%	4.1%	-0.1%	-6.6	3.6
COc1ccc(CCCc2nnc(SCC(=O)Nc3cccc(C)c3)o2)cc1C	-0.8	.	.	.	-17.8	6.3
CSc1ccc(CCNC(=O)c2csc3c2CCCCC3)cc1	-1.4	.	.	.	-37.9*	11.6
O=C(Nc1ccc(Br)cc1)c1ccc(Br)c(S(=O)(=O)N2CCCCC2)c1	3.5	.	.	.	-42.6*	9.1
CC(C)Cc1nnc(NC(=O)Cc2cccs2)s1	-3.0	2.7%	0.4%	0.1%	-49.8*	1.0
O=C(CSCc1ccccc1Cl)N1CCN(c2ccc(Cl)cc2)CC1	-1.4	.	.	.	-13.4	-3.9
O=C(NCCCN1CCOCC1)c1ccc(Br)s1	4.6	2.5%	-0.2%	0.0%	4.1	1.6
CCn1cc(CNC(=O)c2cc(-c3ccc(C)cc3)nc3ccc(Br)cc23)c(C)n1	0.6	.	.	.	3.3	0.3
Cc1ccc(Nc2cc(C)c3c(O)cccc3n2)cc1C	-18.3	-9.7%	-6.3%	.	-48.6*	35.2*
COc1cccc(Nc2nc(C#N)nc(NC3CCCC3)n2)c1	-0.5	.	.	.	-33.0*	4.6
CC(NC(=O)c1ccncc1)c1ccccc1 (stereo not drawn)	-5.6	10.3%	-1.3%	1.9%	-3.1	0.9
N#C/C(=C\c1ccc(F)cc1)C(=O)NCC1CCCO1 (stereo not drawn)	1.7	.	.	.	3.7	0.7
Cc1ccc(S(=O)(=O)N2CC=C(c3c(C)n(CC(=O)N4CCCC4)c4ccccc34)CC2)cc1C	-4.1	.	.	.	2.2	4.0
CCOc1ccccc1NC(=O)C1=C(C)Nc2ncnn2C1c1ccco1 (stereo not drawn)	-1.6	.	.	.	8.7	2.8
CCc1ccc(/C=C2\Oc3c(ccc(O)c3CN3CCN(CCO)CC3)C2=O)cc1	3.0	4.0%	?	10.2%	0.5	64.4*

Screening results from PubChem.
